This is an account of results in PubChem BioAssay (Tox21).

Records with an inconclusive call do not appear. Activity calls are given as the source filed them. Unless noted, the call rests on the fitted dose curve.

A short description of experiment [1]: Nuclear factor erythroid 2-related factor 2/antioxidant responsive element (Nrf2/ARE) small molecule agonists: qHTS cell viability counter screen in human keratinocytes (AID 1919968; active means well fitted curve in the direction sought with a large enough effect in the repeat runs; an effect the other way counts as inactive or inconclusive; further: nearly all actives have a fitted effect of over 55% in size). Put shortly: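 Viability counter-screen: KeratinoSens reporter cells, DMSO-delivered compounds, 23 h at 37 C, CellTiter-Fluor fluorescence.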
Experiment [2] can be described thus: Nuclear factor erythroid 2-related factor 2/antioxidant responsive element (Nrf2/ARE) small molecule agonists: luciferase reporter gene qHTS assay in human keratinocytes (AID 1919969). Further: nearly all actives have a fitted effect of over 35% in size.
Experiment [3] deals with Gonadotropin-releasing hormone receptor (Homo sapiens) (UniProt P30968). In words: Human gonadotropin-releasing hormone receptor (GnRHR) small molecule agonists, calcium flux assay in GnRHR-HEK293 cells (AID 1920063). Further: nearly all actives have a fitted effect of over 35% in size. Put shortly:
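Tox21-format agonist screen using human GnRHR-expressing HEK293 cells and a fluorescent calcium dye; kinetic 3-min fluorescence reading after compound addition, 15-point concentration series run in triplicate.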

For experiment [4], the target named is KiSS-1 receptor (Homo sapiens) (UniProt Q969F8). In words: Human kisspeptin (KISS1R) small molecule agonists, calcium flux assay in KISS1R-HEK293 cells (AID 1920064; active means well fitted curve in the direction sought with a large enough effect in the repeat runs; an effect the other way counts as inactive or inconclusive). A digest of the protocol:
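Intracellular calcium mobilization in KISS1R-HEK293 cells was recorded by fluorescence (Ex/Em 480/540) for 3 min following compound addition to cells pre-loaded 1 h with calcium dye.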

The nature of experiment [5]: G protein-coupled receptor (GPCR) small molecule agonists, calcium flux assay: HEK293 wild type cell line counter screen (AID 1920065). Put shortly: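 In this agonist-mode screen, ATP is the positive control and DMSO the vehicle. Cells grow 18 h before a 1 h dye incubation at 37 C; signal is taken at Ex/Em 480/540 over 3 min.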
Experiment [6] can be described thus: p53 small molecule agonists, cell-based qHTS assay with rat liver microsomes (AID 1963578). Put shortly:
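Fluorescence from a beta-lactamase reporter under a p53 response element was measured after cells had been incubated 16 h at 37 C with test compound and rat liver microsomes plus NADPH (0.5 mg/mL final each).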

Experiment [7] can be described thus: p53 small molecule agonists, cell-based qHTS assay with human liver microsomes: qHTS cell viability counter screen (AID 1963579). Further: nearly all actives have a fitted effect of over 45% in size. A digest of the protocol:
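Seed p53RE-bla cells at 4,000 per well; incubate 5 h at 37 C; add compound, human liver microsomes and NADPH; incubate 16 h at 37 C; add CellTiter-Glo; after 30 min at room temperature, read luminescence.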

Experiment [8] is described as follows: p53 small molecule agonists, cell-based qHTS assay with rat liver microsomes: qHTS cell viability counter screen (AID 1963580). Further: nearly all actives have a fitted effect of over 45% in size. A digest of the protocol:
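Intracellular ATP, by CellTiter-Glo luminescence, defines viability. HCT-116 p53RE-bla cells, 4,000 per well, were compound-treated in the presence of rat liver microsomes and NADPH for 16 h at 37 C.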

Experiment [9] in a line: p53 small molecule agonists, cell-based qHTS assay: qHTS cell viability counter screen (AID 1963581). Further: nearly all actives have a fitted effect of over 45% in size. A digest of the protocol: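 Compounds are pinned onto HCT-116 p53RE-bla cells and left 16 h at 37 C. Following the reporter FRET read, ATP is quantified by CellTiter-Glo luminescence after 30 min at room temperature.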
Experiment [10] is described as follows: p53 small molecule agonists, cell-based qHTS assay (AID 1963582; active means well fitted activation curve with a large enough effect in the signal ratio in the repeat runs, not every such curve was filed as active; the % refers to the signal ratio). A digest of the protocol: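 Agonist activity was scored from beta-lactamase FRET fluorescence in p53RE-bla cells treated 16 h at 37 C with compounds in DMSO, substrate incubation being 2 h at room temperature.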
Experiment [11] concerns the target 5-hydroxytryptamine receptor 2A (Homo sapiens) (UniProt P28223). The experiment in a line: 5-hydroxytryptamine receptor 2A (HTR2A) small molecule antagonists, cell-based qHTS assay (AID 1963586). Further: nearly all actives have a fitted effect of over 45% in size. Put shortly:
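Antagonist-mode intracellular calcium assay: DOI (4 nM) added after 5 min compound pre-incubation at room temperature to dye-loaded HTR2A-CHO cells. Fluorescence followed for 3 min, sampled every second.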

Experiment [12] has the same target. In words: 5-hydroxytryptamine receptor 2A (HTR2A) small molecule agonists, cell-based qHTS assay (AID 1963587). Further: nearly all actives have a fitted effect of over 30% in size. Put shortly:
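Kinetic calcium-flux fluorescence (2 min, 1 sec intervals) after compound addition in agonist mode. HTR2A-CHO cells were cultured 18 h, then dye-loaded 1 h at 37 C.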

Experiment [13] concerns the target Muscarinic acetylcholine receptor M1 (Homo sapiens) (UniProt P11229). The experiment in a line: Cholinergic receptor muscarinic 1 (CHRM1) small molecule antagonists, cell-based qHTS assay (AID 1963588). Further: nearly all actives have a fitted effect of over 40% in size. A digest of the protocol:
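CHRM1-CHO calcium-flux assay, antagonist mode. Cells were seeded 18 h, dye-loaded 1 h at 37 C and given compound for 5 min at RT, then acetylcholine was added at 50nM. FDSS fluorescence was read 3 min; 15 concentrations, three runs.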

The target is the same in experiment [14]. The experiment in a line: Cholinergic receptor muscarinic 1 (CHRM1) small molecule agonists, cell-based qHTS assay (AID 1963589). Further: nearly all actives have a fitted effect of over 35% in size. Put shortly: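 Stable CHRM1-CHO cells (human receptor) were incubated 18 h, dye-loaded for 1 h at 37 C and exposed to test compounds for agonist activity, with calcium-dependent fluorescence followed kinetically.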
A short description of experiment [15]: cAMP Responsive Elements (CRE) small molecule agonists, cell-based qHTS assay (AID 1963590). Put shortly:
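FRET-based beta-lactamase readout (LiveBLAzer B/G, 2 h RT) quantified CRE activation in HEK 293T CRE-bla cells after 3 h treatment with DMSO-dissolved compounds.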

A short description of experiment [16]: cAMP Responsive Elements (CRE) small molecule antagonists, cell-based qHTS assay (AID 1963591; active means well fitted inhibition curve with a large enough effect in the signal ratio in the repeat runs, not every such curve was filed as active; the % refers to the signal ratio). A digest of the protocol: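 qHTS in CRE-bla HEK 293T cells: compound in DMSO, then 0.25 uM NKH477 (final), 3 h at 37 °C/5% CO2; beta-lactamase FRET read-out after 2 h substrate incubation.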
In experiment [17] the target is D(2) dopamine receptor (Homo sapiens) (UniProt P14416). The experiment in a line: Dopamine D2 receptor (DRD2) small molecule antagonists, cell-based qHTS assay (AID 1963595; active means well fitted inhibition curve with a large enough effect in the signal ratio in the repeat runs, with a control signal flat; the % refers to the signal ratio). A digest of the protocol: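 Antagonism was scored as restored cAMP in HEK293-DRD2 cells. These cells were stimulated with 200 nM NKH477 and 12 nM quinpirole for 30 min at room temperature, in the presence of 0.1 mM Ro20-1724.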

For experiment [18], the target named is Beta-2 adrenergic receptor (Homo sapiens) (UniProt P07550). The experiment in a line: Adrenergic beta2 receptor (ADRB2) small molecule antagonists, cell-based qHTS assay (AID 1963592). Further: nearly all actives have a fitted effect of over 50% in size. Further: potency means the concentration at half of the fitted maximal effect. A digest of the protocol: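 Cells (CHO, stable ADRB2 overexpression) incubated 18-20hr at 37C; compounds added from DMSO; agonist mix (1nM isoproterenol, 100uM IBMX, 25uM Ro-20-1724) added; 0.5hr RT; d2-cAMP and anti-cAMP-cryptate added; 1hr RT; 665/615 nm read.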

The target in experiment [19] is D(2) dopamine receptor (Homo sapiens) (UniProt P14416). In words: Dopamine D2 receptor (DRD2) small molecule agonists, cell-based qHTS assay (AID 1963594). Further: nearly all actives have a fitted effect of over 35% in size. A digest of the protocol:
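cAMP accumulation in DRD2-HEK293 cells measured by HTRF after 1 h detection; compounds added 10 min before NKH477 (200nM […]) forskolin-analogue stimulation, 30 min at room temperature, with Ro20-1724 present at 0.1 mM final.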

Experiment [20] has as its target Beta-2 adrenergic receptor (Homo sapiens) (UniProt P07550). The experiment in a line: Adrenergic beta2 receptor (ADRB2) small molecule agonists, cell-based qHTS assay (AID 1963593).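 Further: CHO cells stably overexpressing human ADRB2.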 Put shortly: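 CHO cells stably over-expressing ADRB2 were plated overnight at 37C, then dosed with compounds plus a stimulation mix containing 100uM IBMX and 25uM Ro-20-1724 for 0.5hr at room temperature. cAMP was measured by HTRF competition, 1hr.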

Sequence of Muscarinic acetylcholine receptor M1 (Homo sapiens) (P11229 whole entry, looked up): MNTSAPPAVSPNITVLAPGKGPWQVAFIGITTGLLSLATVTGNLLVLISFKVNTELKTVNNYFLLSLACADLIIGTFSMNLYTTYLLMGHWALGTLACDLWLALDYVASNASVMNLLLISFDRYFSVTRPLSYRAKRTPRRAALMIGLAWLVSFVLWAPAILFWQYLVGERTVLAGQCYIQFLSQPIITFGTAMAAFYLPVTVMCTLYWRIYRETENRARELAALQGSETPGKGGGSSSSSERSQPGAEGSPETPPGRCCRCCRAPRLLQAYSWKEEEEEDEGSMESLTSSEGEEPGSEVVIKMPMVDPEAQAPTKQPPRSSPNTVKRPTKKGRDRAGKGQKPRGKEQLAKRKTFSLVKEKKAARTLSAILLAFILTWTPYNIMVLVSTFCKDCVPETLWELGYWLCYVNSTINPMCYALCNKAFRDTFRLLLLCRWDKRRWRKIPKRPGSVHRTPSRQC
Sequence of KiSS-1 receptor (Homo sapiens) (Q969F8 whole entry, looked up): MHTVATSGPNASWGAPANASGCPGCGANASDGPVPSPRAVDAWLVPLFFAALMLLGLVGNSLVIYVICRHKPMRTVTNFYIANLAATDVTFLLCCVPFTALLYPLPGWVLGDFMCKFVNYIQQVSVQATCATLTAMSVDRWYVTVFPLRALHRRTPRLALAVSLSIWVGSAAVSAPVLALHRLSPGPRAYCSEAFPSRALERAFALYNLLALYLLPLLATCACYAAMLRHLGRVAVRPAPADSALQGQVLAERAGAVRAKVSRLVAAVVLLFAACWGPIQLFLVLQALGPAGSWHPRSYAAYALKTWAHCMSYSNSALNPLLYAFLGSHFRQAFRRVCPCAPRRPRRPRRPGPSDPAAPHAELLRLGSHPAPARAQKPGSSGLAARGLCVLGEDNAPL
Sequence of Gonadotropin-releasing hormone receptor (Homo sapiens) (P30968 whole entry, looked up): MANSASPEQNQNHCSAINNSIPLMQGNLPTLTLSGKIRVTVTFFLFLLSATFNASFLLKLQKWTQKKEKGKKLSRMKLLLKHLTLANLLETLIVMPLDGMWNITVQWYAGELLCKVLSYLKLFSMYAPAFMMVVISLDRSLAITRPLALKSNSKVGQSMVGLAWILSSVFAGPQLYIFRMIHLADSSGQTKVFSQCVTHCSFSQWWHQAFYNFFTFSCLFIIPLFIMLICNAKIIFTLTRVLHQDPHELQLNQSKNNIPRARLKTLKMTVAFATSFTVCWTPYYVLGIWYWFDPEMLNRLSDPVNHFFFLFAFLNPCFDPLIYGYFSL
Sequence of Beta-2 adrenergic receptor (Homo sapiens) (P07550 whole entry, looked up): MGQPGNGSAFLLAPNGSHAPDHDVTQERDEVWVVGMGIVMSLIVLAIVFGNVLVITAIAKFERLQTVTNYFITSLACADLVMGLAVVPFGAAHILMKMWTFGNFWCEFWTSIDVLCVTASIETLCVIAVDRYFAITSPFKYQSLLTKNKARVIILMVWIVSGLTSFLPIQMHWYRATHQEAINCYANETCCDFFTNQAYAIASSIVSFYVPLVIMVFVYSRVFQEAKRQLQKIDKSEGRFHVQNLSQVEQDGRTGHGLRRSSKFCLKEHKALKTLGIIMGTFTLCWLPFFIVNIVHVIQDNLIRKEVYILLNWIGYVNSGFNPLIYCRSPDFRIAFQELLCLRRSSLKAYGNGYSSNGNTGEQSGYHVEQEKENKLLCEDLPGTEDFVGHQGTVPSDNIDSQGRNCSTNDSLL
Sequence of 5-hydroxytryptamine receptor 2A (Homo sapiens) (P28223 whole entry, looked up): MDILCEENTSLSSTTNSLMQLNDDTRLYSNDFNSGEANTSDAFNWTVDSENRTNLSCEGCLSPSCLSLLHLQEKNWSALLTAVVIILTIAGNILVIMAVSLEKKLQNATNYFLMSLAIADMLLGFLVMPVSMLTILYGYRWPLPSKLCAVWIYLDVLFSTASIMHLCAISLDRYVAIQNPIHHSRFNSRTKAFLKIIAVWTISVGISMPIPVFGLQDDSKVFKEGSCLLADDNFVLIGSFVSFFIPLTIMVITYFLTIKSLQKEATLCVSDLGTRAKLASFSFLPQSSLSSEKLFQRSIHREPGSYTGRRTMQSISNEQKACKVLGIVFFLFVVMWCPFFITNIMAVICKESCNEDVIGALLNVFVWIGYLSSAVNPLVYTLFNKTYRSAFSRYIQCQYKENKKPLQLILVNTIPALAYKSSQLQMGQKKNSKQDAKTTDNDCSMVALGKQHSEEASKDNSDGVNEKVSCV
Sequence of D(2) dopamine receptor (Homo sapiens) (P14416 whole entry, looked up): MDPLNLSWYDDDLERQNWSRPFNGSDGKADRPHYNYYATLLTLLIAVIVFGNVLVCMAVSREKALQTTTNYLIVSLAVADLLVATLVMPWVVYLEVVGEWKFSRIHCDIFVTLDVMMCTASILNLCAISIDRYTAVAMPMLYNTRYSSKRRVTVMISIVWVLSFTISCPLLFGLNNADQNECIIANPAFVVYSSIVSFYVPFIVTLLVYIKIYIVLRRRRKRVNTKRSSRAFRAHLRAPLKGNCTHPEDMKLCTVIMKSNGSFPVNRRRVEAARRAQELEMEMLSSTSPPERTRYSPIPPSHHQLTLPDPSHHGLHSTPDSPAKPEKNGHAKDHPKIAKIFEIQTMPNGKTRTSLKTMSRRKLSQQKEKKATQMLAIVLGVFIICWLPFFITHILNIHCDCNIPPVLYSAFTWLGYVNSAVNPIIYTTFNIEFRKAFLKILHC

On to `CCCC(C)CC` (configuration not stated), for which the Potency entry in experiment [1], in experiment [2], in experiment [3], in experiment [4], in experiment [5] and in experiment [6] was “inactive” each time. In addition, the Potency result in [7], in experiment [8], in experiment [9], in experiment [10], in experiment [11] and in experiment [12] was “inactive” in each case. Besides, the Potency result in experiment [13], in experiment [14], in experiment [15], in experiment [16] and in experiment [17] was “inactive” throughout.
Consider `O=C(O)CCc1nc2ccccc2[nH]1`, for which the Potency result in experiment [1], in experiment [2], in experiment [3], in [4], in experiment [5] and in [6] was “inactive” throughout. The Potency entry in experiment [7], in experiment [8], in [9], in [10], in [11] and in [12] was “inactive” in each case. The Potency result in experiment [13], in [15], in experiment [16], in [18], in experiment [19] and in [17] was “inactive” throughout.
`Cc1ccc(NC(=O)c2ccc(CN3CCN(C)CC3)cc2)cc1Nc1nccc(-c2cccnc2)n1`: the Potency entry in experiment [1], in [2], in experiment [3], in experiment [4], in [5] and in experiment [6] was “inactive” throughout. The Potency result in experiment [7], in experiment [8], in experiment [9], in experiment [10], in experiment [15] and in [18] was “inactive” each time. For the same molecule, the Potency entry in experiment [20], in experiment [19] and in experiment [17] was “inactive” throughout.
As for `Cc1ccccc1C(=O)Nc1ccc(C(=O)N2CCCC(O)c3cc(Cl)ccc32)c(C)c1` (configuration not stated), the Potency result in [1], in [2], in experiment [3], in experiment [4], in experiment [5] and in [6] was “inactive” throughout. Further, the Potency result in experiment [7], in [8], in [9], in experiment [10], in [12] and in experiment [13] was “inactive” throughout. The Potency result in experiment [14], in experiment [15], in [16], in [18], in experiment [19] and in [17] was “inactive” in each case.
With `CCN(CC)CCNC(=O)COc1ccc(OC)cc1`, the Potency result in [1], in experiment [2], in experiment [3], in [4], in experiment [5] and in [6] was “inactive” each time. Also, the Potency result in experiment [7], in [8], in [9], in [10], in experiment [11] and in experiment [12] was “inactive” throughout. Also, the Potency result in experiment [13], in experiment [16], in experiment [18], in [20], in experiment [19] and in experiment [17] was “inactive” in each case.
Turning to `CC1CC(=O)NN=C1c1ccc(NCC(C)(C)NCC(O)COc2cc(Cl)ccc2C#N)cc1` (configuration not stated), the Potency result in experiment [1], in [2], in experiment [3], in experiment [4], in experiment [5] and in [6] was “inactive” throughout. For the same molecule, the Potency result in [7], in experiment [8], in experiment [9], in [10], in experiment [11] and in [12] was “inactive” each time. Besides, the Potency result in [13], in experiment [14] and in experiment [17] was “inactive” each time. In addition, the Potency in experiment [18] was 5.31 µM (active).
Consider `O=C(O)COC(=O)Cc1ccccc1Nc1c(Cl)cccc1Cl`, for which the Potency result in experiment [1], in experiment [2], in experiment [3], in experiment [4], in [5] and in [6] was “inactive” throughout. The Potency result in experiment [7], in [8], in experiment [9], in experiment [10], in [15] and in experiment [16] was “inactive” each time. Further, the Potency entry in experiment [20], in [19] and in experiment [17] was “inactive” in each case.
